Screening results as filed in PubChem BioAssay.
Pf Dd2 growth – blocks in vitro growth of P. falciparum Dd2; Potency, µM (top dose mostly 28.9 µM), inactives show at the top dose activity, negative = inhibition, hits mostly inhibitors; AID 1347417; P. falciparum Dd2 growth, SYBR Green, 72 h; 120,000 compounds, 4.3% hits; active means well fitted inhibition curve with a large enough effect;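 further: plate controls were DMSO vehicle for no effect and reference drug for full effect; nearly all actives have a fitted effect of over 65% in size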
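Infected erythrocytes (Dd2, 0.3% parasitemia, 2.5% hematocrit final) are added to compound in RPMI-1640/Albumax II medium, grown 72 h at 37C in low oxygen, then lysed with saponin/Triton-X containing SYBR Green and read by fluorescence.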
The depositor's hits bear a star; [ ] = remark or other dose. Shown is part of a subset that was picked to be rich in hits. Potency means the concentration at half of the fitted maximal effect.

What do the screens show for `CCC(=O)N1CCc2cc(Br)cc(S(=O)(=O)N3CCCC(C(=O)NCc4ccc(OC)cc4)C3)c21` (stereo not drawn)?
Pf Dd2 growth: -3%

What do the screens show for `COc1ccc(S(=O)(=O)N2CCc3c(C(=O)NCc4cccc(F)c4)cccc32)cc1`?
Pf Dd2 growth: inactive

How did COc1ccc(-c2cc([C@H]3CN4CC[C@H]3C[C@@H]4CNC(=O)NCc3ccccc3)n(C)n2)cc1 do in these assays?
Pf Dd2 growth: -13%

Results for COc1cc2c(cc1Oc1ccccc1)NC(=O)C21CCN(c2ncc(F)cn2)CC1 ?
Pf Dd2 growth: 4.5µM*

What do the screens show for `CCc1noc([C@@H]2CC(F)(F)CN2C(=O)c2ccoc2)n1`?
Pf Dd2 growth: 10%

Results for O=C(NCCN1CCOCC1)c1ccc(-c2ccc(N3CCCCC3)nc2)cc1 ?
Pf Dd2 growth: inactive

What do the screens show for `Clc1cccc(-n2ncc3c(N4CCC(Cc5ccccc5)CC4)ncnc32)c1`?
Pf Dd2 growth: 16%

What do the screens show for `CCc1nn2c(=O)cc(COC(=O)c3ccc4c(c3)OCO4)nc2s1`?
Pf Dd2 growth: 3%

How did CC1(c2ccccc2)N(Cc2ncccn2)C(=O)OC12CCN(C(=O)Cc1ccc(Cl)cc1)CC2 (stereo not drawn) do in these assays?
Pf Dd2 growth: 13µM*

What do the screens show for `COCCCNc1cc(-c2cccs2)nc2c(C)noc12`?
Pf Dd2 growth: -20%[44.1 µM]

What do the screens show for `Cc1ccccc1NC(=O)Nc1ccc2nc(N3CCN(C)CC3)cc(C)c2c1`?
Pf Dd2 growth: 2µM*

Results for C#CCN(C)C[C@H]1CN2CC[C@H]1C[C@@H]2CNS(=O)(=O)c1ccc(Cl)cc1 ?
Pf Dd2 growth: inactive

What do the screens show for `CCc1ccc2c(c1)c(=O)c(S(=O)(=O)c1ccc(Cl)cc1)cn2CC`?
Pf Dd2 growth: -22%

Results for NC(=O)c1ccccc1OCC(=O)N1CC(CNc2ccccc2)C2(C1)CN(c1ccccc1)C2 (stereo not drawn) ?
Pf Dd2 growth: -15%

Results for CSc1cccc(NC(=O)CN(C)S(=O)(=O)c2ccc3c(c2)CCCN3C(C)=O)c1 ?
Pf Dd2 growth: -5%

Results for C#C[C@H]1CN2CC[C@H]1C[C@@H]2CNCc1cccc(C#N)c1 ?
Pf Dd2 growth: 14µM*

Results for CCOC(=O)C1CCN(c2c(C(=O)c3ccc(OCC)cc3)cnc3ccc(OC)cc23)CC1 ?
Pf Dd2 growth: 10µM*

What do the screens show for `Cc1ccc(CC(=O)N2CCC3(C2)C(=O)N(C)c2ccccc23)cc1` (stereo not drawn)?
Pf Dd2 growth: inactive

What do the screens show for `Cn1nnnc1C1CCCN(C(=O)c2ccc(F)cc2)C1` (stereo not drawn)?
Pf Dd2 growth: 9%

What do the screens show for `CCOC(=O)c1ccc(NC(=O)c2c(NCc3ccc(OC)c(OC)c3OC)sc3c2CCC(C)C3)cc1` (stereo not drawn)?
Pf Dd2 growth: 10µM*

What do the screens show for `CCn1c(C)ccc(C(=O)N[C@@H]2COCC[C@H]2Oc2ccccn2)c1=O`?
Pf Dd2 growth: -10%

What do the screens show for `O=C(Nc1ccc2oc(-c3ccc4ccccc4c3)nc2c1)c1cccc(Cl)c1Cl`?
Pf Dd2 growth: 102%

Results for Cc1cnc(C(=O)NC2C[C@H]3CC[C@@H](C2)N3C(=O)C2(c3ccccc3)CC2)cn1 (stereo partly drawn) ?
Pf Dd2 growth: 0%

Results for Cc1cccc(CC(=O)N2CC(c3nnc(-c4ccncc4)o3)C3(CCOCC3)C2)c1 (stereo not drawn) ?
Pf Dd2 growth: -6%

How did CC(Cc1cccnc1)Nc1ccc(-c2nccn2C)nn1 (stereo not drawn) do in these assays?
Pf Dd2 growth: -24%

Results for O=C(NCc1ccccc1)N1CCCCC1c1nc(C2CC2)n[nH]1 (stereo not drawn) ?
Pf Dd2 growth: -10%

What do the screens show for `CCn1ccc(C(=O)N2CCC(Oc3ccccc3-c3nc(C4CCOCC4)no3)C2)n1` (stereo not drawn)?
Pf Dd2 growth: inactive

Results for CC(C)CCN1CCC2(CC1)C(=NC1CCCCC1)NC(=O)N2c1cccnc1 ?
Pf Dd2 growth: 12%

What do the screens show for `Cc1cc(SCC(=O)Nc2ccc(Cl)cc2)nc2ccccc12`?
Pf Dd2 growth: inactive

Results for CN(C)S(=O)(=O)N1CCC2(CCCN(CCCc3ccccc3)C2=O)C1 (stereo not drawn) ?
Pf Dd2 growth: -3%

Results for CC(=O)N(C1CC1)C1CCOC2(CCN(C(=O)c3nn(C)c4ccccc34)CC2)C1 (stereo not drawn) ?
Pf Dd2 growth: inactive

What do the screens show for `Cc1noc(C)c1S(=O)(=O)N1CC[C@@H](c2ccc3c(c2)OCO3)[C@H](O)C1`?
Pf Dd2 growth: -6%

What do the screens show for `C=C[C@H]1CN2CC[C@H]1C[C@@H]2CNS(=O)(=O)c1ccc(Cl)cc1`?
Pf Dd2 growth: -6%[44.1 µM]

What do the screens show for `CC(C)=CCC1(CO)CCCN(Cc2[nH]c3ccc(F)cc3c2C)C1` (stereo not drawn)?
Pf Dd2 growth: 2.2µM*

How did CCc1ccc(NC(=O)Cn2c(=O)c(-c3noc(C)n3)c3n(c2=O)CCCC3)cc1 do in these assays?
Pf Dd2 growth: 25%

How did CCOc1ccc(CNC(=O)C2CCCCN2S(=O)(=O)c2ccc(F)cc2)cc1OC (stereo not drawn) do in these assays?
Pf Dd2 growth: 26%

Results for CCCCc1ncc(CN2CCCC(c3cccc(C(=O)O)c3)C2)[nH]1 (stereo not drawn) ?
Pf Dd2 growth: -2%

How did O=C(c1ccccc1Cl)N1CCCC2(C1)NC(=O)N(Cc1ccccc1)C2=O (stereo not drawn) do in these assays?
Pf Dd2 growth: inactive

What do the screens show for `Cn1nc(-c2ccc3ccccc3c2)cc1[C@H]1CN2CC[C@H]1C[C@@H]2CNC(=O)NCc1ccccc1`?
Pf Dd2 growth: 7.9µM*

What do the screens show for `COc1ccccc1CC(=O)Nc1ccc2nc(N3CCC(C)CC3)cc(C)c2c1`?
Pf Dd2 growth: 3%

What do the screens show for `COc1cc2c(cc1OCc1ccccc1)N([S+](=O)([O-])c1ccc3c(c1)CCO3)CC21CCN(C)CC1`?
Pf Dd2 growth: 3.5µM*

What do the screens show for `CCc1cccc(-n2c(=O)c3cccnc3n2CC(=O)NCc2ccccc2Cl)c1`?
Pf Dd2 growth: 2.2µM*

How did CCN(CC)C(=O)Cn1c(=O)cc(C)c2c(C)nn(-c3ccc(C)cc3)c21 do in these assays?
Pf Dd2 growth: 35%

How did CCCN1CCNc2cc(Nc3ccccc3)ncc2C1 do in these assays?
Pf Dd2 growth: 8.9µM*

Results for CCc1nnc(SCc2nc(-c3ccc(OC)c(OC)c3)oc2C)c2cc3sc(C)cc3n12 ?
Pf Dd2 growth: 39%

How did CC1(c2ccccc2)N(Cc2cccnc2)C(=O)OC12CCN(C(=O)Cc1cccc(F)c1)CC2 (stereo not drawn) do in these assays?
Pf Dd2 growth: inactive

How did N#Cc1c(-c2ccccc2)cc(-c2ccccc2)nc1SCC(=O)Nc1ccc(Cl)cc1 do in these assays?
Pf Dd2 growth: -13%

How did O=C1NCc2ccccc2CC12CCCCN2Cc1cccnc1 (stereo not drawn) do in these assays?
Pf Dd2 growth: -11%

What do the screens show for `COc1ccc(NC(=O)c2c(NC(=O)c3ccc(Br)cc3)sc3c2CCCC3)cc1`?
Pf Dd2 growth: -9%

Results for COc1ccccc1-c1cc(C(=O)NCc2cccnc2)c2c(c1)N(C)CCO2 ?
Pf Dd2 growth: -5%[44.1 µM]

How did Cc1ccc(N2C(=O)N[C@@H]3CCN(S(=O)(=O)c4ccc(Cl)cc4)[C@@H]3C2=O)cc1 do in these assays?
Pf Dd2 growth: -19%[44.1 µM]

How did c1ccc(-c2cc3c(cn2)CN(Cc2c[nH]c4ccccc24)CCN3)cc1 do in these assays?
Pf Dd2 growth: 7.9µM*
